Each structure is given as a SMILES string.

The source of these data is PMC5540273 (PLoS ONE, 2017).
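Also: kd values determined as follow-up on hits from a single-replicate KINOMEscan panel screen.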

In one experiment the test system is T1, TRKC.
T1 construct: gene NTRK3
By Kd is commonly meant the constant that tells how readily two partners part at equilibrium. The compound `COC(=O)c1cccc(NC(=O)NC2CCN(c3ccnc(Nc4ccc(OC)cc4)n3)C2)c1` (centres unmarked) [GSK1379746] came in with an equilibrium dissociation constant (Kd) of 1000 nM. In other words, the single-digit micromolar range.

As to `COC(=O)c1cccc(NC(=O)NC2CCN(c3ccnc(Nc4ccc(F)cc4)n3)C2)c1` (centres unmarked) [GSK1379725], the Kd turned out to be 340 nM. Compared with the last compound, the Kd is about 2.9-fold lower.

As for `CC(=O)c1cccc(NC(=O)NC2CCN(c3ccnc(Nc4ccc(F)cc4)n3)C2)c1` (centres unmarked) [GSK1379710], the equilibrium dissociation constant (Kd) was 94 nM.

The next experiment deals with T2, VPS34.
T2 construct: gene PIK3C3
The compound `O=C1NC(=O)C(c2ccc(Cl)cc2)=C1Nc1cccc(Cl)c1` [SB-317651] had a Kd of 300 nM.

As for `O=c1cc(N2CCOCC2)nc2n(Cc3cccc(Cl)c3Cl)c3ccccc3n12` [GSK2299009], binding was characterised by a dissociation constant (Kd) of 470 nM.

Take `Cc1ccccc1Cn1ccn2c(=O)cc(N3CCOCC3)nc12` [GSK2269905]: binding was put at a Kd of 180 nM.

With `O=c1cc(N2CCOCC2)nc2n(Cc3ccccc3F)ccn12` [GSK2297428], the affinity, expressed as Kd, was 68 nM.

In turn, `Cc1c(Cn2c3ccccc3n3c(=O)cc(N4CCOCC4)nc23)cccc1C(F)(F)F` [GSK2306394] showed a Kd of over 10000 nM.
